{"source": "PubChem BioAssay (Tox21)", "note": "Results filed as inconclusive are left out. A number with no mark means an inactive call. Calls of active or inactive are those of the source. Calls follow the shape of the full dose curve. % is scaled to controls: 0 for no effect and ±100 for the full control effect.", "data": [{"assay": "qHTS assay to identify small molecule agonists or antagonists of the thyroid stimulating hormone receptor (TSHR) signaling pathway - wild type cell line counter screen (AID 1259384)", "conditions": "HEK293 wild type, cAMP HTRF counter-screen, stronger effect = higher value; series mostly up to 92.4 µM; cAMP activity change: at the top concentration", "description": "U.S. Tox21 Program National Center for Advancing Translational Sciences [NCATS] NIH Chemical Genomics Center [NCGC] U.S. Environmental Protection Agency [EPA] National Institutes of Environmental Health Sciences [NIEHS] National Toxicology Program [NTP] U.S. Food and Drug Administration [FDA] Tox21 Assay Overview: TSHR is the receptor for thyrotropin (thyroid stimulating hormone or TSH), a member of the glycoprotein hormone family. TSH is released by the anterior pituitary gland and is the main regulator of thyroid gland growth and development. Upon binding circulating thyrotropin, a G-protein signal cascade activates adenylyl cyclase and […] cAMP concentration is increased. cAMP is a key second messenger involved extensively in cellular signal transduction pathways associated with the majority of G-protein coupled receptors (GPCRs). The activation of these GPCRs by neurotransmitters, lipids, nucleotides, peptides and hormones results in the activation or the inhibition of plasma membrane-bound adenylate cyclase through heterotrimeric G-proteins. A cell-based TSHR-Hek293 assay can be used to identify TSHR agonists. To eliminate the false positive compounds identified from screening a cell-based TSHR-Hek293 cell line, cAMP assay in a wild type Hek293 cells was used as a counter screening.\nTox21 Assay Protocol Summary: Hek293 cells (wild type) were dispensed at 800 cells/4 uL/well in 1536-well white plates using a Multidrop dispenser. After the assay plates were incubated at a 37 C/5% CO2 incubator for 18 hrs, 23 nL of compounds dissolved in DMSO, positive controls or DMSO only was transferred to the assay plate by a pin tool, followed by 1 ul medium containing Ro20-1724. After 30 min of incubation at room temperature, 2.5 ul/well of cAMP-d2 and 2.5 ul/well of anti-cAMP-cryptate were added respectively into the assay plates using a Flying Reagent Dispenser. The plates were incubated at room temperature for 1 hr. The fluorescence intensity in the plates was measured using an Envision plate reader. Each test compound was measured at 15 concentrations and in triplicates.", "values": [{"smiles": "CCCSS/C(CCO)=C(\\C)N(C=O)Cc1cnc(C)nc1N", "cAMP activity change": "-8.05% [at 42.5 µM]"}, {"smiles": "Cc1ccc(CCn2c3c(c4cc(Cl)ccc42)CN(C)CC3)cn1", "cAMP activity change": "-3.63% [at 42.5 µM]"}, {"smiles": "O=C1NCN(c2ccccc2)C12CCN(CCCC(c1ccc(F)cc1)c1ccc(F)cc1)CC2", "cAMP activity change": "4.76% [at 42.5 µM]"}, {"smiles": "COC(=O)[C@]1(C)CCC[C@@]2(C)[C@H]1CC=C1C=C(C(C)C)CC[C@@H]12", "cAMP activity change": "-1.92%"}, {"smiles": "CC1(C)C(=O)N(CO)C(=O)N1CO", "cAMP activity change": "0.0285%"}, {"smiles": "CC(C)c1cccc(C(C)C)c1N1C(=O)c2ccc(O)cc2C1=O", "cAMP activity change": "-0.856%"}, {"smiles": "CCCCCCCC/C=C\\CCCCCCCC(=O)OCCOC(=O)CCCCCCC/C=C\\CCCCCCCC", "cAMP activity change": "5.75%"}, {"smiles": "NC(=O)C(=O)N/N=C/c1ccc([N+](=O)[O-])o1", "cAMP activity change": "-2.45% [at 42.5 µM]"}, {"smiles": "NC(=O)c1nc(-c2cccc(-c3cc(F)ccc3OCC(F)(F)C(F)(F)F)c2)n[nH]1", "cAMP activity change": "5.72%"}, {"smiles": "CCN(CC)c1cccc(C)c1", "cAMP activity change": "-6.15%"}, {"smiles": "C[Si](C)O[Si](C)C", "cAMP activity change": "6.48%"}, {"smiles": "COc1nccnc1CC(C)C", "cAMP activity change": "-1.7%"}, {"smiles": "c1cc[nH]c1", "cAMP activity change": "-0.0644%"}, {"smiles": "COC(=O)CC#N", "cAMP activity change": "-1.14%"}, {"smiles": "CN1CCN(C2Cc3ccccc3Sc3ccc(Cl)cc32)CC1", "note": "(stereo not given)", "cAMP activity change": "7.8% [at 42.5 µM]"}, {"smiles": "CC(COC(=O)c1ccccc1)OC(=O)c1ccccc1", "note": "(stereo not given)", "cAMP activity change": "1.11%"}, {"smiles": "C=C[C@](C)(O)CC[C@@H]1[C@@]2(C)CCCC(C)(C)[C@@H]2CC[C@@]1(C)O", "cAMP activity change": "1.06%"}, {"smiles": "CN(C)CCCN1c2ccccc2Sc2ccc(C(F)(F)F)cc21", "cAMP activity change": "-3.33% [at 42.5 µM]"}, {"smiles": "O=C1NC2CCCCN2C12CCN(CCCN1c3ccccc3CCc3ccc(Cl)cc31)CC2", "note": "(stereo not given)", "cAMP activity change": "0.484% [at 42.5 µM]"}, {"smiles": "C/C=C/C=N/NC(=O)c1ccncc1", "cAMP activity change": "1.42% [at 42.5 µM]"}, {"smiles": "CCc1ccc(C)nc1", "cAMP activity change": "-0.344%"}, {"smiles": "COc1cccc(CCc2ccccc2OCC(CN(C)C)OC(=O)CCC(=O)O)c1", "note": "(stereo not given)", "cAMP activity change": "0.0201% [at 42.5 µM]"}, {"smiles": "NC1(c2ccc(-c3nc4ccn5c(=O)[nH]nc5c4cc3-c3ccccc3)cc2)CCC1", "cAMP activity change": "-1.57% [at 42.5 µM]"}, {"smiles": "CCCCCCCC/C=C/CCCOC(C)=O", "cAMP activity change": "-3.19%"}, {"smiles": "CNC(=O)c1cc(Oc2ccc(NC(=O)Nc3ccc(Cl)c(C(F)(F)F)c3)cc2)ccn1", "cAMP activity change": "-2.15% [at 42.5 µM]"}, {"smiles": "Cc1nc(Nc2ncc(C(=O)Nc3c(C)cccc3Cl)s2)cc(N2CCN(CCO)CC2)n1", "cAMP activity change": "-16.5% [at 42.5 µM]"}, {"smiles": "CC(NCCC(c1ccccc1)c1ccccc1)c1ccccc1", "note": "(stereo not given)", "cAMP activity change": "-0.616% [at 42.5 µM]"}, {"smiles": "CN(Cc1cc(Br)cc(Br)c1N)C1CCCCC1", "cAMP activity change": "-0.511% [at 42.5 µM]"}, {"smiles": "Cc1cn[nH]c1", "cAMP activity change": "-1.82% [at 42.5 µM]"}, {"smiles": "Brc1ccccn1", "cAMP activity change": "-0.452%"}, {"smiles": "CC1CCCCN1CCCOC(=O)c1ccc(OC2CCCCC2)cc1", "note": "(stereo not given)", "cAMP activity change": "4.37% [at 42.5 µM]"}, {"smiles": "C[C@@H]1CC[C@H]2C(C)(C)[C@H]3C[C@@]12CC[C@@]3(C)O", "cAMP activity change": "-5.51%"}, {"smiles": "CSc1ccc2c(c1)N(CCC1CCCCN1C)c1ccccc1S2", "note": "(stereo not given)", "outcome": "inactive"}, {"smiles": "Cc1cncc(C)c1", "cAMP activity change": "4.12%"}, {"smiles": "Brc1ccccc1-c1ccccc1", "cAMP activity change": "-1.19%"}, {"smiles": "Cc1cccc(N(C)C)c1", "cAMP activity change": "-0.13%"}, {"smiles": "O=C=NCc1cccc(CN=C=O)c1", "cAMP activity change": "-0.613% [at 18.9 µM]"}, {"smiles": "CCCC(C)CCC(C)=O", "note": "(stereo not given)", "cAMP activity change": "-0.0285%"}, {"smiles": "CC(=O)OC1CCCCC1", "cAMP activity change": "-7.08%"}, {"smiles": "CCCCCCCC(=O)OCC", "cAMP activity change": "-0.944%"}]}]}
